Sampled rows, rich in hits. Any-hit rate of the full collection: about 2.6%.
MLLE-PAM2 inh – inhibitors of PABP1 MLLE–PAM2 peptide binding, primary screen, biochemical, fluorescence polarization, FITC-PAM2, GST-MLLE | Polyadenylate-binding protein 1 (Homo sapiens), P11940 | inhibition, % at 20 µM | 360,000 compounds, 0.36% hits | AID 588489, 2011; in the data active = inhibition above about 35%, passing the limit was not always enough;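 also: plate controls were DMSO wells with GST-MLLE for no effect and wells lacking GST-MLLE protein for full effect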
eIF4H inh – human eIF4H binding inhibitors, primary screen, translation initiation inhibitor project, biochemical, uHTS, fluorescence polarization; Eukaryotic translation initiation factor 4H (Homo sapiens), Q15056; eIF4H fluorescence polarization binding assay; inhibition, % at 35 µM; 290,000 compounds, 0.94% hits; AID 2012, 2009;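 also: calls also rest on retests at 20 µM and on dose response follow-up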
AI-2 QS modul – Vibrio harveyi AI-2 quorum sensing modulators, primary screen, JMH597 strain, luminescence/OD600 ratio. Vibrio harveyi JMH597 AI-2 luminescence/OD600 ratio, 9 h; active compounds read low; strain lacks LuxN and CqsS sensors; 0 = neutral-control median. activity change, % at 7.5 µM. 300,000 compounds, 0.4% hits. AID 2094, 2009; in the data active = activity change below about -75%, passing the limit was not always enough; inconclusive = no clear call, values can overlap the other calls;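 also: luminescence divided by OD600 gain over 9 h not by final OD600 alone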
PABP polyA inh – PABP poly(A) RNA binding inhibitors, primary screen, biochemical, fluorescence polarization, uHTS. AID 2014, 2009. 290,000 compounds, 1% hits. calls only at 35 µM. Polyadenylate-binding protein 1 (Homo sapiens), P11940;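 also: calls also rest on retests at 20 µM and on dose response follow-up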
ABCB6 inh 2 – ABCB6 transporter inhibitors, primary screen, K562-ABCB6 cells, flow cytometry, MLPCN library | AID 602162, 2011 | ATP-binding cassette sub-family B member 6 (Homo sapiens), Q9NP58 | 360,000 compounds, 0.19% hits | fluorescence ratio to DMSO, % at 10 µM | K562-ABCB6 porphyrin accumulation, 1 h; active compounds read low;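 active = fluorescence ratio to DMSO below 75%, the collection mean minus 3 SD; inconclusive = too few cells collected in the well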;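 also: signal is porphyrin accumulated inside mitochondria; 100% equals median channel fluorescence of DMSO control wells; lower ratio means ABCB6 inhibition with less porphyrin fluorescence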
PHOSPHO1 inh – PubChem AID 1565 | Phosphoethanolamine/phosphocholine phosphatase (Homo sapiens), Q8TCT1 | recombinant PHOSPHO1, absorbance phosphatase assay | inhibition, % at 13.3 µM | 290,000 compounds, 1.1% hits; in the data active = inhibition above about 60%
* marks the source's active call; other numbers are inactive results; i = inactive; ? = inconclusive; / = no result shown; + = active, no number. Unless noted, no rule for the calls is given here.

SMILES	MLLE-PAM2 inh	eIF4H inh	AI-2 QS modul	PABP polyA inh	ABCB6 inh 2	PHOSPHO1 inh
Cc1nnc(SCC(=O)c2cc(C)n(C3CC3)c2C)s1	16	9	18	i	99	105*
Clc1cccc(-c2nnc3sc(-c4ccc5c(c4)OCO5)nn23)c1	/	1	/	i	/	75*
C=CCOn1c(=O)c(-c2ccccc2)[n+]([O-])c2ccccc21	-14	5	33	i	103	14
O=C(CSc1ncccc1-c1nc2ccccc2[nH]1)N1CCN(c2ccccc2F)CC1	-23	1	41	i	106	88*
O=C(NC1CCCC1)C1c2ccccc2OCC(=O)N1Cc1ccco1 (stereo not given)	/	/	/	/	88	/
O=C(Nc1ccc(OCc2ccccc2)cc1)Nc1cccnc1	-6	-5	18	i	95	/
COc1ccccc1NS(=O)(=O)c1ccc(N/N=C/c2c(C)nn(-c3ccccc3)c2N2CCCC2)c([N+](=O)[O-])c1	-25	0	28	i	92	0
COc1ccc(/C=N/NS(=O)(=O)c2ccc(C)cc2)cc1	-51	-4	-83*	i	93	-3
COc1ccc(N2CCN(C(=O)[C@H](Cc3c[nH]c4ccccc34)NC(C)=O)CC2)cc1	0	-4	19	i	99	25
COCCNC(=O)COCc1cc(-c2ccc3c(c2)OCO3)on1	-4	2	21	i	98	29
NC(=O)c1cccc(-c2ccnc3c2CC(C(=O)Nc2cccc(Oc4ccccc4)c2)O3)c1 (stereo not given)	-2	/	/	/	100	/
COc1ccc(NC(=O)c2cc(C3CCCCN3C(=O)OCc3ccccc3)on2)c(C)c1 (stereo not given)	1	/	/	/	92	/
CCOC(=O)CN=C1CC(C)(C)CC2=C1Sc1ncnc(N(C)C)c1N2	32	7	9	i	94	97*
CCCC1CC(C)(C(=O)CSc2n[nH]c(-c3ccccc3)n2)OC1=O (stereo not given)	9	-2	20	i	101	60*
Cc1cc(N)n2nc(C)c(-c3ccccc3)c2n1	-4	-1	27	i	105	60*
COC(=O)c1ccc(-c2noc(CN(C)CC3CCCCO3)n2)cc1 (stereo not given)	11	-6	-2	i	99	10
C/C=C/C=C\C(=O)Nc1cccc(C2=NOC3(C2)C[C@H](C(N)=O)N(C(=O)CC#N)C3)c1 (stereo not given in full)	-2	17	16	i	103	26
CC1CN(C(=O)c2cccc(S(=O)(=O)Nc3ccc(Cl)cc3)c2)CC(C)O1 (stereo not given)	7	+	16	+	89	24
Cc1nnc(SCC(=O)Nc2sccc2C#N)n1Cc1ccccc1	-12	29*	34	+	197	-23
CCCNC(=O)c1cc(C2CCCCN2C(=O)c2ccc(OC)cc2)on1 (stereo not given)	12	/	/	/	101	/
COc1ccccc1-c1cnc(C(O)c2ccc(C(C)(C)C)cc2)[nH]1 (stereo not given)	7	/	/	/	88	/
CCOC(=O)c1c(C)nc(C)c(C(=O)OCC)c1-c1cccc(N)c1	-3	2	7	i	99	60*
Cc1cc(C(=O)CSc2nnc(-c3ccco3)o2)c(C)n1-c1ccc2c(c1)OCCO2	-35	2	3	i	95	92*
COc1ccc(O)c(/C=N/NS(=O)(=O)c2ccc(C)cc2)c1	-70	-5	20	i	98	9
CCOC(=O)c1nn(C)c(=S)n(C)c1=O	17	/	/	/	104	/
O=[N+]([O-])c1cccc(C(=S)N2CCN(c3ccccc3F)CC2)c1	46*	12	27	i	98	43
O=C(CCCc1nc2ccccc2s1)Nc1nccs1	5	8	18	i	87	92*
CC(=O)Nc1ccc(NC(=O)CCc2ccc(C)o2)cc1	-11	-7	13	i	99	28
CCCCS(=O)(=O)/C=C\C1C2C=CC(C2)C1S(=O)(=O)CCCC (stereo not given)	10	-3	-4	i	102	1

From PubChem BioAssay
